Compound activity as filed in PubChem.
E coli Lon inh: E. coli protease La inhibition. P0A9M0. purified E. coli Lon protease, fluorescence polarization. inhibition, % at 7.94 µM. 0.42% of 360,000 active. AID 602123; in the data active means inhibition above about 13%, passing the limit was not always enough;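 further: 0% = enzyme with probe and DMSO and 100% = no enzyme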
GLD-1 TGE inh: GLD-1-TGE RNA interaction inhibition (C. elegans). Q17339. purified GLD-1 + fluorescein TGE RNA, fluorescence polarization. inhibition, % at 5.96 µM. 0.44% of 320,000 active. AID 2280;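 active means percent inhibition above a per-plate cutoff, the plate mean of test compounds plus 3 SD, cut at about 30% in these data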;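 further: 0% = DMSO wells with GLD-1 and probe and 100% = wells lacking GLD-1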
Keap1-Nrf2 PPI: disrupts human Keap1 binding to Nrf2 peptide; Q14145; Keap1 Kelch-Nrf2 peptide fluorescence polarization, 1536-well; inhibition, % at 9.4 µM; 0.15% of 340,000 active; in the data active means inhibition above about 12%; inconclusive means no clear call, values can overlap the other calls; inactive means below about 7.3%;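 further: human Keap1 Kelch domain with fluorescein labeled Nrf2 9mer peptide probe; 0% = neutral control wells and 100% = peptide positive control; higher means more block of Keap1 binding to Nrf2 peptide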
MEX-5 binding: C. elegans MEX-5 TCR-2 RNA binding activity. 0.38% of 300,000 active. activity score (negative = inhibition of binding), % at 10 µM. MEX-5/FITC-TCR2 RNA binding, fluorescence polarization; active compounds read low;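 active means inhibition past about -25% in most replicates, and total fluorescence under double the plate's negative control median, limit read from the data; inconclusive means replicates evenly split on the limit, or fluorescence at least double controls; inactive means too little inhibition in most replicates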;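 further: 0% = DMSO and -100% = 5 µM competing unlabeled TCR2 RNA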
Target sequence (Q9XUB2 whole entry, looked up): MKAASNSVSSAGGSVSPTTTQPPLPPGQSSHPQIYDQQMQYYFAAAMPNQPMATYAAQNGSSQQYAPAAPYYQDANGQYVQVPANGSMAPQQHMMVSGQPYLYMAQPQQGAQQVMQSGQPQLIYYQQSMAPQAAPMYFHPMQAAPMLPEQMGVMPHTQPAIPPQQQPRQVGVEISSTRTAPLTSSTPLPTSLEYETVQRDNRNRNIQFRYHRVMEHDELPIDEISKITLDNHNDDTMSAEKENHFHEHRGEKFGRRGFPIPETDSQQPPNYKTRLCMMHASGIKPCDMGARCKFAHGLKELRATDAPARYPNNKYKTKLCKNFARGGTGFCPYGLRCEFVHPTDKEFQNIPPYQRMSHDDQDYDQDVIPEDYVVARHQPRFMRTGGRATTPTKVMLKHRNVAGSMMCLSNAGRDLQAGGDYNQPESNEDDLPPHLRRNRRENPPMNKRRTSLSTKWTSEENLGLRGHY
C-LANA FP: inhibitors of KSHV LANA C-terminal domain DNA binding | AID 504423 | inhibition, % at 9 µM | MBP-C-LANA/FAM-LBS DNA binding, fluorescence polarization | 0.078% of 340,000 active;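 active means highest replicate inhibition at or above 60% at 9 µM, even if other replicates fall short; inactive means all replicates below 60% inhibition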;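 further: 0% = neutral control wells and 100% = 4 µM acridine orange control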
BCLXL inh: inhibitors of human Bcl-xL. Q07817. GST-Bcl-xL / FITC-Bim BH3 peptide fluorescence polarization. inhibition, % at 10.9 µM. 0.7% of 320,000 active. AID 2129;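 active means inhibition above the mean of all tested compounds plus 3 SD, cutoff set per campaign, cut at about 30% in these data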;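 further: 0% = DMSO wells and 100% = unlabeled Bim-BH3 peptide competitor; inhibitors lower millipolarization by displacing the labeled peptide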
GLD1 RNA confirm: confirmation of C. elegans GLD-1 TGE RNA binding inhibitors; shares compounds with GLD-1 TGE inh; GLD-1/FL-TGE RNA fluorescence polarization, biochemical; inhibition, % at 5.96 µM; 10% of 550 active; AID 2459;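 active means average inhibition across triplicates above the hit cutoff set in the primary screen, cut at about 32% in these data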;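 further: 0% = GLD-1 with RNA probe and DMSO and 100% = wells lacking GLD-1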
Active calls of the source: *; u = inconclusive; x = no result given. An excerpt weighted towards active compounds, which were near 1.2% of everything screened.

SMILES | E coli Lon inh | GLD-1 TGE inh | Keap1-Nrf2 PPI | MEX-5 binding | C-LANA FP | BCLXL inh | GLD1 RNA confirm
O=C(CNC(=O)N1CC(=O)Nc2ccccc21)Nc1ccc(Cl)cc1Cl | -4 | x | x | x | x | x | x
O=C(NCCCn1ccnc1)c1ccc(Cl)c(Cl)c1 | 3 | 1 | -2 | 3 | 4 | 3 | x
O=C(/C=C/c1ccc(Cl)cc1)NCc1cccs1 | -1 | 65* | 8 | -1 | 1 | 7 | 12
COc1cccc(N=CNc2cccc(OC)c2)c1 | -4 | x | 4 | x | 4 | x | x
CCOC(=O)[C@H]1[C@H]2COc3ccc(Cl)cc3[C@@H]2N2C(=O)[C@@H](C)NC(=O)[C@@]12C | -17 | 0 | -2 | x | 1 | x | x
Nc1c(-c2cccc([N+](=O)[O-])c2)nc2ccccn12 | 6 | 32* | 6 | -2 | -1 | 6 | 43*
CN1C(=O)c2ccc(N3CCCC3)cc2C1=O | 7 | 36* | -2 | -10 | 1 | 48* | 9
CCCCC1=CC2=C(c3ccco3)C(=O)C(C)(OC(=O)c3ccc(OC)cc3)C(=O)C2=CN1c1ccc(OC)cc1 (stereo not given) | 6 | 33* | 2 | -16 | 2 | 30* | 4
CCOc1ccc(Cl)cc1S(=O)(=O)N1CCC(C(=O)NCc2ccco2)CC1 | -3 | 2 | -2 | 0 | -1 | 2 | x
O=C(NCCc1ccccc1F)C1CC(=O)N(c2ccc3c(c2)OCCO3)C1 (stereo not given) | -10 | x | x | x | x | x | x
Cc1cccc(S(=O)(=O)C(C#N)c2nc3ccccc3nc2N2CCOCC2)c1 (stereo not given) | 6 | 41* | 0 | -72* | 4 | 32* | -2
CCCC(=Nc1ccccc1)C1=C(O)C(C(=O)OC)C(C)(C)CC1=O (stereo not given) | -7 | -1 | -6 | 0 | 1 | 1 | x
CCc1nc2cccnc2n1-c1ccc(CC(=O)NCCOC)cc1 | 2 | 4 | -1 | -2 | 2 | 7 | x
CCN(CC)CCNC(C(=O)Nc1cc(C(F)(F)F)ccc1Cl)c1ccccc1 (stereo not given) | 1 | 35* | -5 | -4 | 1 | -6 | 0
COC(=O)c1c(C(=O)OC)c2cccc3cc(-c4ccccc4)c4ccc1c4n32 | 4 | 31* | 0 | 0 | 1 | 25 | 15
CCC1CCC2(CC1)NC(=O)N(CC(=O)NCc1ccccc1Cl)C2=O (stereo not given) | 3 | 7 | 3 | x | -1 | x | x
Cc1ccc(S(=O)(=O)N[C@H](C(=O)Oc2ccc3c(C(F)(F)F)cc(=O)oc3c2)c2ccccc2)cc1 | 20* | 50* | 0 | -15 | 12 | 45* | 44*
CCC12OC(=N)C(C#N)(C1C)C(C#N)(C#N)C(c1ccccc1)O2 (stereo not given) | 1 | 33* | 0 | -10 | 3 | 21 | -1
Cc1ccc(S(=O)(=O)N2C[C@H]3C(=O)C[C@@H](c4ccccc4)N(S(=O)(=O)c4ccc(C)cc4)[C@H]3C[C@H]2c2ccccc2Cl)cc1 | 11 | x | x | x | x | x | x
Cc1cccc(C(=O)NCC(=O)Nc2ccncc2)c1 | -3 | -8 | -6 | -1 | 0 | -1 | x
CC1CN(C(=O)C2CC2)C(C)CN1C(=O)C1CC1 (stereo not given) | -4 | 34* | -2 | -1 | -2 | 2 | -5
CCC(=O)OCCNc1cc(Sc2nc3ccccc3s2)c2nonc2c1[N+](=O)[O-] | -10 | 38* | 3 | -4 | 3 | 62* | 25
CC(=O)Oc1ccc(N2C(=O)C3C(C2=O)C(C(=O)c2ccc(Cl)cc2)N2CCCC32)cc1 (stereo not given) | 6 | 58* | -8 | -7 | 9 | 78* | 14
CN1C[C@H](C(=O)NC2(C)OC3(O)[C@@H]4CCCN4C(=O)[C@H](Cc4ccccc4)N3C2=O)CC2c3cccc4[nH]cc(c34)C[C@H]21 (stereo not given in full) | 14 | 33* | -2 | -1 | 4 | 36* | 2
Cc1ccc(C)c(NC(=O)COC(=O)CNC(=O)C2CCCCC2)c1 | -17 | 1 | 3 | x | 1 | -8 | x
CCCn1c(N)c(N(CCOC)C(=O)Cc2ccc(S(=O)(=O)N3CCOCC3)s2)c(=O)[nH]c1=O | -1 | 38* | 5 | -26* | 5 | 41* | 51*
O=C(N/N=C/c1ccc[nH]1)c1ccc([N+](=O)[O-])cc1 | 3 | 57* | 0 | 1 | -2 | 4 | -3
